According to PubChem BioAssay (NCI):
“And” between values parts separate entries of the source, which are not always exact repeats. Identical values can stand only once. This is part of a sample that, as a whole, favours compounds with a hit. Of some 83,000 tested, about 20% had one in any assay.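 Interpretation: 100, growth as untreated; towards 0, rising growth inhibition; 0, no net growth; 0 to -100, cell death. Compounds scoring below 10 were considered active.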 The source made the active and inactive calls.

Tests used:
Experiment in all cases: NCI-60 one-dose screen, 48 h (100 = growth as untreated, 0 = no growth, -100 = all killed)
SR leukemia = conditions: 10 µM unless noted
RPMI-8226 leukemia = conditions: 10 µM unless noted
OVCAR-8 ovarian = conditions: 10 µM unless noted
OVCAR-5 ovarian = conditions: 10 µM unless noted
OVCAR-4 ovarian = conditions: 10 µM unless noted
SK-OV-3 ovarian = conditions: 10 µM unless noted
IGROV1 ovarian = conditions: 10 µM unless noted
HS 578T breast = conditions: 10 µM unless noted
NCI/ADR-RES ovarian = conditions: 10 µM unless noted
T-47D breast = conditions: 10 µM unless noted
BT-549 breast = conditions: 10 µM unless noted
SW-620 colon = conditions: 10 µM unless noted
MCF7 breast = conditions: 10 µM
HCT-116 colon = conditions: 10 µM unless noted
HCC-2998 colon = conditions: 10 µM unless noted
KM12 colon = conditions: 10 µM unless noted
OVCAR-3 ovarian = conditions: 10 µM unless noted
MDA-MB-435 melanoma = conditions: 10 µM unless noted

Row | Structure (SMILES) | growth (SR leukemia) | growth (RPMI-8226 leukemia) | growth (OVCAR-8 ovarian) | growth (OVCAR-5 ovarian) | growth (OVCAR-4 ovarian) | growth (SK-OV-3 ovarian) | growth (IGROV1 ovarian) | growth (HS 578T breast) | growth (NCI/ADR-RES ovarian) | growth (T-47D breast) | growth (BT-549 breast) | growth (SW-620 colon) | growth (MCF7 breast) | growth (HCT-116 colon) | growth (HCC-2998 colon) | growth (KM12 colon) | growth (OVCAR-3 ovarian) | growth (MDA-MB-435 melanoma)
1 | Cc1ccc(N=C=C(c2ccccc2)c2ccccc2)cc1 | 22.9% (inactive) | 16.6% (inactive) | 70% (inactive) | 113% (inactive) | 103% (inactive) | 112% (inactive) | 57.2% (inactive) | 91.1% (inactive) | 81.2% (inactive) | 85.7% (inactive) | 91.9% (inactive) | 35.8% (inactive) | 68.5% (inactive) | 15.9% (inactive) | 101% (inactive) | 95% (inactive) | – | –
2 | CCCCCCCCCCCCCCCCCCOP(=O)([O-])OC1CC[N+](C)(C)CC1 | 3.18% (active) and -3.35% (active) | 6.44% (active) and -36.6% (active) | 49.6% (inactive) | -24.1% (active) and -61.2% (active) | 65.2% (inactive) | – | -61.7% (active) | 11.8% (inactive) | 73.5% (inactive) and 54.9% (inactive) | -18.4% (active) and 2.5% (active) | 24.3% (inactive) and -14.9% (active) | – | 38.5% (inactive) and 18.4% (inactive) | 19.5% (inactive) and -41.9% (active) | 5.08% (active) and -75.7% (active) | -44.2% (active) and -95.1% (active) | 65.9% (inactive) and 14% (inactive) | 15.8% (inactive) and -67.3% (active)
3 | NC1=CC(=O)c2ccccc2C1=O | 81.3% (inactive) | 81.7% (inactive) | 85.3% (inactive) | 110% (inactive) | 87.7% (inactive) | 92.3% (inactive) | 90.8% (inactive) | 71.6% (inactive) | 88.6% (inactive) | 98% (inactive) | 92.1% (inactive) | 107% (inactive) | 54.5% (inactive) | 80.8% (inactive) | 90.4% (inactive) | 79.3% (inactive) | – | –
4 | CC(=Nc1ccc(N(C)C)cc1)c1ccccc1 | 32.6% (inactive) | 7.42% (active) | – | 106% (inactive) | 69.9% (inactive) | 73% (inactive) | 58.8% (inactive) | 74.2% (inactive) | 74.7% (inactive) | 39.6% (inactive) | 58.3% (inactive) | 42.6% (inactive) | 20.8% (inactive) | 50% (inactive) | 58.2% (inactive) | 42.6% (inactive) | 25.3% (inactive) | 54.4% (inactive)
5 | CN(C)C(=O)SC1=C(c2c(Cl)cccc2Cl)C(=O)c2ccccc21 | -36.3% (active) | -2.59% (active) | – | 106% (inactive) | -11.6% (active) | 110% (inactive) | 119% (inactive) | 21.4% (inactive) | 99.1% (inactive) | -71.9% (active) | 87.2% (inactive) | -83.9% (active) | -43.6% (active) | -64.6% (active) | 114% (inactive) | 99.4% (inactive) | -81.5% (active) | -13% (active)
6 | CCN(CC)CC(C)(C)C(=O)/C=C/c1ccc(Cl)c(Cl)c1 | 10.3% (inactive) | 2.2% (active) | – | -43.1% (active) | 30.3% (inactive) | 42.7% (inactive) | -7.68% (active) | 10.2% (inactive) | -12.6% (active) | -11.3% (active) | 16.4% (inactive) | -39.5% (active) | -13.8% (active) | -60.6% (active) | -65.2% (active) | -4.49% (active) | – | –
7 | O=Nc1ccccc1N=O | 63.8% (inactive) | 86.7% (inactive) | – | 105% (inactive) | 88.9% (inactive) | 116% (inactive) | 91.1% (inactive) | 84.2% (inactive) | 81.2% (inactive) | 94.3% (inactive) | 92.7% (inactive) | 77.5% (inactive) | 65.1% (inactive) | 92.8% (inactive) | 93.9% (inactive) | 91.3% (inactive) | – | 87.3% (inactive)
8 | O=C(Oc1cccc2cccnc12)c1ccccc1 | 43.7% (inactive) | 83.3% (inactive) and 113% (inactive) | – | 105% (inactive) and 107% (inactive) | 84.6% (inactive) and 116% (inactive) | 106% (inactive) | 113% (inactive) | 74.9% (inactive) and 123% (inactive) | 87% (inactive) and 106% (inactive) | 38.6% (inactive) and 95.2% (inactive) | 101% (inactive) and 107% (inactive) | 49.7% (inactive) and 104% (inactive) | 55.1% (inactive) and 102% (inactive) | 32.8% (inactive) and 102% (inactive) | 108% (inactive) and 104% (inactive) | 101% (inactive) and 104% (inactive) | 7.19% (active) and 115% (inactive) | –
9 | NC(=O)/C=C/C(=O)c1c(Cl)cccc1Cl | -42% (active) | -34.7% (active) | – | -99.6% (active) | -67.4% (active) | 59% (inactive) | -57.5% (active) | -7.11% (active) | -59.4% (active) | -62.4% (active) | -42.4% (active) | -71% (active) | -68.9% (active) | -100% (active) | -98.6% (active) | -51.4% (active) | – | -68% (active)
10 | O=C1OCc2cccc3cccc1c23 | 93.1% (inactive) | – | 101% (inactive) | 108% (inactive) | 97.1% (inactive) | 112% (inactive) | 102% (inactive) | 102% (inactive) | 108% (inactive) | 114% (inactive) | – | – | 86.3% (inactive) | 104% (inactive) | 106% (inactive) | 104% (inactive) | 110% (inactive) | 115% (inactive)
11 | Cc1ccnc2c1ccc1c(C)ccnc12 | 4.34% (active) | 17.4% (inactive) | – | 48.8% (inactive) | 24.1% (inactive) | – | 23.8% (inactive) | 52.6% (inactive) | 1.41% (active) | 6.3% (active) | 23.2% (inactive) | 30.2% (inactive) | 13.9% (inactive) | 13.7% (inactive) | 51.3% (inactive) | 24.2% (inactive) | – | 32% (inactive)
12 | CC(=O)C(=Cc1ccc(C=C(C(C)=O)C(C)=O)cc1)C(C)=O | 6.26% (active) | – | 2.83% (active) | 27.1% (inactive) | 30.4% (inactive) | 93.9% (inactive) | 48.6% (inactive) | 64.7% (inactive) | 7.49% (active) | 29.1% (inactive) | 12.6% (inactive) | -11.2% (active) | 1.33% (active) | -56.3% (active) | 45.2% (inactive) | -43.7% (active) | – | 7.62% (active)
13 | Nc1nc(N)c2nc(CNc3ccc(C(=O)NC(CCC(=O)O)C(=O)O)cc3)cnc2n1 (stereo not drawn) | 15.1% (inactive) and 40.2% (inactive) | 60.7% (inactive) and 55% (inactive) | – | 31.9% (inactive) | 58.8% (inactive) and 49.1% (inactive) | 53.9% (inactive) and 44.2% (inactive) | 36.9% (inactive) and 34.9% (inactive) | 90.5% (inactive) | 25.8% (inactive) and 20.3% (inactive) | 58% (inactive) and 55.5% (inactive) | 45.3% (inactive) and 45.4% (inactive) | 27.6% (inactive) and 55.3% (inactive) | 18% (inactive) and 16.3% (inactive) | 21.2% (inactive) and 10.3% (inactive) | 16.6% (inactive) and 3.42% (active) | 38.7% (inactive) and 30.8% (inactive) | – | –
14 | CCN1/C(=C\c2cc[n+](CC)c3ccccc23)C=Cc2ccccc21 | 15.7% (inactive) | – | 9.96% (active) | 11.7% (inactive) | 12.9% (inactive) | 3.69% (active) | 29.8% (inactive) | 37.4% (inactive) | 86.9% (inactive) | 2.9% (active) | 10.8% (inactive) | 8.76% (active) | 8.12% (active) | 11.9% (inactive) | 23% (inactive) | 1.57% (active) | – | -30.7% (active)
15 | NC(=S)N/N=C\c1nccc2c(C(F)(F)C(F)(F)C(F)(F)F)cccc12 | -29.4% (active) | -11% (active) | – | 42.3% (inactive) | – | – | 5.98% (active) | 50.7% (inactive) | -11.6% (active) | 4.05% (active) | 41.4% (inactive) | 28.6% (inactive) | 11.5% (inactive) | 17.4% (inactive) | 13.3% (inactive) | 14.2% (inactive) | 4.2% (active) | –
16 | CCC(CCCN(CC)CCc1ccccc1)OC(=O)c1cc(OC)c(OC)c(OC)c1 (stereo not drawn) | 78.7% (inactive) | – | 92.2% (inactive) | 84.8% (inactive) | 82.6% (inactive) | 83.5% (inactive) | 78.1% (inactive) | 81.3% (inactive) | 83.3% (inactive) | 77.8% (inactive) | 99.6% (inactive) | 82.9% (inactive) | 85.9% (inactive) | 75.3% (inactive) | 96.4% (inactive) | 96.6% (inactive) | 92.2% (inactive) | 100% (inactive)
